Results from PubChem BioAssay (Tox21).
Several values for one entry are separate records, joined by “and”; a condition that tells them apart may be missing. Equal values may be shown once. Results filed as inconclusive are left out. Some structures have more than one record in an assay (separate samples or runs), and their calls can disagree. Activity calls are given as the source filed them. Unless noted, calls follow the shape of the dose curve; as a rule, active = well fitted curve in the direction sought with a large enough effect in the repeat runs; inconclusive = weak or mixed curves; inactive = no such curve, though single readings can be large; an effect the other way counts as inactive or inconclusive.

What was measured:
[1] = molecular target: Voltage-gated inwardly rectifying potassium channel KCNH2 (Homo sapiens) (UniProt Q12809); assay: Human Ether-a-go-go-Related Gene (hERG) channel small molecule antagonists: fluorescence cell-based qHTS assay (AID 1671200);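 also: hERG-expressing U2OS cells given a thallium stimulus after FluxOR II dye loading; series mostly up to about 77 µM; nearly all actives have a fitted effect of over 50% in size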
Method in brief: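 Measured: Tl+ flux via fluorescence (480/540 nm) in hERG-expressing U2OS cells after 1 h dye loading at room temperature.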

[2] = molecular target: Acetylcholinesterase (Homo sapiens) (UniProt P22303); assay: Acetylcholinesterase (AChE) small molecule antagonists: fluorescence cell-based qHTS assay (AID 1347398; calls by dose curve; also: nearly all actives have a fitted effect of over 50% in size); settings: Potency: AChE activity; outcome: AChE activity
Method in brief: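 Endogenous acetylcholinesterase of SH-SY5Y neuroblastoma cells is measured in situ. After overnight attachment and 30 min compound exposure, cells receive acetylthiocholine and Thiolite Green; fluorescence is read after 40 min at room temperature.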

[3] = molecular target: Cytochrome P450 2D6 (Homo sapiens) (UniProt P10635); assay: Cytochrome P450 Family 2 Subfamily D Member 6 (CYP2D6) small molecule antagonists: luciferase reporter qHTS assay (AID 1671196); also: nearly all actives have a fitted effect of over 50% in size; also: potency is read from the fitted curve at half-maximal effect
Method in brief: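 Luminescence (RLU), read 20 min after detection reagent, indicated CYP2D6 conversion of proluciferin to luciferin during a 1 h NADPH-dependent reaction at room temperature.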

[4] = molecular target: Cytochrome P450 2C19 (Homo sapiens) (UniProt P33261); assay: Cytochrome P450 Family 2 Subfamily C Member 19 (CYP2C19) small molecule antagonists: luciferase reporter qHTS assay (AID 1671197); also: nearly all actives have a fitted effect of over 65% in size; also: potency is read from the fitted curve at half-maximal effect
Method in brief: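 Luminescent readout of CYP2C19 activity: luciferin product detected 20 min after adding detection reagent. Before that, compound and enzyme-substrate mix preincubated 10 min at room temperature; NADPH-regenerating system started a 1 h, 37C reaction. Ketoconazole as positive control.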

[5] = molecular target: Cytochrome P450 2C9 (Homo sapiens) (UniProt P11712); assay: Cytochrome P450 Family 2 Subfamily C Member 9 (CYP2C9) small molecule antagonists: luciferase reporter qHTS assay (AID 1671198); also: nearly all actives have a fitted effect of over 50% in size; also: potency is read from the fitted curve at half-maximal effect
Method in brief: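 P450-Glo proluciferin substrate with CYP2C9 enzyme; 10 min RT preincubation, then NADPH regeneration 1 h at 37C; luciferin detection reagent 20 min RT, luminescence in relative luminescence units.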

[6] = molecular target: Cytochrome P450 1A2 (Homo sapiens) (UniProt P05177); assay: Cytochrome P450 Family 1 Subfamily A Member 2 (CYP1A2) small molecule antagonists: luciferase reporter qHTS assay (AID 1671199); also: nearly all actives have a fitted effect of over 50% in size; also: potency is read from the fitted curve at half-maximal effect
Method in brief: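 CYP1A2 turnover of a luminogenic substrate was quantified after 1 h with NADPH regeneration at room temperature. Furafylline served as positive control.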

[7] = molecular target: Cytochrome P450 3A4 (Homo sapiens) (UniProt P08684); assay: Cytochrome P450 Family 3 Subfamily A Member 4 (CYP3A4) small molecule antagonists: luciferase reporter qHTS assay (AID 1671201); also: nearly all actives have a fitted effect of over 50% in size; also: potency is read from the fitted curve at half-maximal effect
Method in brief: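 Setup: enzyme-substrate mix, compound pin transfer, 10 min RT. Reaction: NADPH regeneration solution, 1 h RT. Readout: detection reagent stops turnover, luminescence measured after 20 min, expressed in relative luminescence units.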

[8] = molecular target: Acetylcholinesterase (Homo sapiens) (UniProt P22303); assay: Acetylcholinesterase (AChE) small molecule antagonists: enzyme-based qHTS assay (AID 1347397; calls by dose curve; also: nearly all actives have a fitted effect of over 55% in size); settings: Potency: AChE enzyme activity inhibition; outcome: AChE enzyme activity inhibition
Method in brief: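 Enzyme inhibition was scored from DTNB-detected thiocholine formed by recombinant human AChE acting on acetylthiocholine. The 30 min compound preincubation and 10 min substrate reaction were both run at room temperature, with DMSO as vehicle control.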

[9] = molecular target: Acetylcholinesterase (Homo sapiens) (UniProt P22303); assay: Acetylcholinesterase (AChE) small molecule antagonists: enzyme-based qHTS assay with human liver microsomes (AID 1347399; calls by dose curve; also: nearly all actives have a fitted effect of over 60% in size); settings: Potency: qHTS inhibition; outcome: qHTS inhibition
Method in brief: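 Recombinant human AChE (50 mU/mL in the enzyme mix) and human liver microsomes (0.25 mg/mL final) were preincubated with compound and NADPH (0.25 mg/mL final) for 30 min at 37 C. Acetylthiocholine/DTNB was then added; thiocholine was read colorimetrically after 10 min at room temperature.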

Measured: Potency

Cytochrome P450 2D6 (Homo sapiens), sequence (P10635 whole entry, looked up): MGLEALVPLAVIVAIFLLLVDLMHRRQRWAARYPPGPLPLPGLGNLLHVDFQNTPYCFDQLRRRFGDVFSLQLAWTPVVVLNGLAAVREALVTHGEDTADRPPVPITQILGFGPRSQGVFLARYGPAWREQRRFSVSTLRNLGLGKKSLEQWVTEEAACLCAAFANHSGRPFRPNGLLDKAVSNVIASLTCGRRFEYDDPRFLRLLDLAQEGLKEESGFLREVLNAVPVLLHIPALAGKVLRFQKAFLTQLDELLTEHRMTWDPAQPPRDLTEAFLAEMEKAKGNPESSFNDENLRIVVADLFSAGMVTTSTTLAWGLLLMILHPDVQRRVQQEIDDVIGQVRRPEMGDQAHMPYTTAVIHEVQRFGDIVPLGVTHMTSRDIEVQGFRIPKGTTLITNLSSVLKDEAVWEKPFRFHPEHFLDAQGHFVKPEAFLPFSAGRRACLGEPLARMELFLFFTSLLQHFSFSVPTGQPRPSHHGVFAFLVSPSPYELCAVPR
Cytochrome P450 3A4 (Homo sapiens), sequence (P08684 whole entry, looked up): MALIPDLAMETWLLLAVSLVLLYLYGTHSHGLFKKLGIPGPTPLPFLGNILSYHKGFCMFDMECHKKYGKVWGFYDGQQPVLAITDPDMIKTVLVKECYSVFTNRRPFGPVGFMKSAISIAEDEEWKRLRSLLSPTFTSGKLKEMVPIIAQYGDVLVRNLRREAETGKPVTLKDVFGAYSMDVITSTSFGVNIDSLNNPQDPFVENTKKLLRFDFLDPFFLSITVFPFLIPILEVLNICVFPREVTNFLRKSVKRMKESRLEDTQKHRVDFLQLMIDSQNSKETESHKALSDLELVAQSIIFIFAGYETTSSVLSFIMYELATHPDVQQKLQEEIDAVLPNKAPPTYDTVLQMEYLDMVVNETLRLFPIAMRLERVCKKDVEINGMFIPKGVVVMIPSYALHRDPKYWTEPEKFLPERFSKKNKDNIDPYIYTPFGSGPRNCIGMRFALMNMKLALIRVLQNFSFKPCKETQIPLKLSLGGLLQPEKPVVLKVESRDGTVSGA
Cytochrome P450 2C19 (Homo sapiens), sequence (P33261 whole entry, looked up): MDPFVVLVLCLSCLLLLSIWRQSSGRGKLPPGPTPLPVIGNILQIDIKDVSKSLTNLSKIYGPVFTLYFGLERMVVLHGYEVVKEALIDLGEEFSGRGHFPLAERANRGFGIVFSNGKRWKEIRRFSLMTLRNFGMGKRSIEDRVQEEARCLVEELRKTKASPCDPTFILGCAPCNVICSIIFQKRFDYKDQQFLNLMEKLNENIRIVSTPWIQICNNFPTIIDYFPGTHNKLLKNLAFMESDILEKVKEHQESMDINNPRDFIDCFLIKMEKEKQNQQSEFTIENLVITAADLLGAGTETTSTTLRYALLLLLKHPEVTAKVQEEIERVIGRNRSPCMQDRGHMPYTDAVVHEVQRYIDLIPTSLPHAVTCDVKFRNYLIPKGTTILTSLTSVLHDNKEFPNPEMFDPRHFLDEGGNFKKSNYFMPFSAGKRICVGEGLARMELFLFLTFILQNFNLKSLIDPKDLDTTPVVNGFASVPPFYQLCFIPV
Voltage-gated inwardly rectifying potassium channel KCNH2 (Homo sapiens), sequence (Q12809 whole entry, looked up): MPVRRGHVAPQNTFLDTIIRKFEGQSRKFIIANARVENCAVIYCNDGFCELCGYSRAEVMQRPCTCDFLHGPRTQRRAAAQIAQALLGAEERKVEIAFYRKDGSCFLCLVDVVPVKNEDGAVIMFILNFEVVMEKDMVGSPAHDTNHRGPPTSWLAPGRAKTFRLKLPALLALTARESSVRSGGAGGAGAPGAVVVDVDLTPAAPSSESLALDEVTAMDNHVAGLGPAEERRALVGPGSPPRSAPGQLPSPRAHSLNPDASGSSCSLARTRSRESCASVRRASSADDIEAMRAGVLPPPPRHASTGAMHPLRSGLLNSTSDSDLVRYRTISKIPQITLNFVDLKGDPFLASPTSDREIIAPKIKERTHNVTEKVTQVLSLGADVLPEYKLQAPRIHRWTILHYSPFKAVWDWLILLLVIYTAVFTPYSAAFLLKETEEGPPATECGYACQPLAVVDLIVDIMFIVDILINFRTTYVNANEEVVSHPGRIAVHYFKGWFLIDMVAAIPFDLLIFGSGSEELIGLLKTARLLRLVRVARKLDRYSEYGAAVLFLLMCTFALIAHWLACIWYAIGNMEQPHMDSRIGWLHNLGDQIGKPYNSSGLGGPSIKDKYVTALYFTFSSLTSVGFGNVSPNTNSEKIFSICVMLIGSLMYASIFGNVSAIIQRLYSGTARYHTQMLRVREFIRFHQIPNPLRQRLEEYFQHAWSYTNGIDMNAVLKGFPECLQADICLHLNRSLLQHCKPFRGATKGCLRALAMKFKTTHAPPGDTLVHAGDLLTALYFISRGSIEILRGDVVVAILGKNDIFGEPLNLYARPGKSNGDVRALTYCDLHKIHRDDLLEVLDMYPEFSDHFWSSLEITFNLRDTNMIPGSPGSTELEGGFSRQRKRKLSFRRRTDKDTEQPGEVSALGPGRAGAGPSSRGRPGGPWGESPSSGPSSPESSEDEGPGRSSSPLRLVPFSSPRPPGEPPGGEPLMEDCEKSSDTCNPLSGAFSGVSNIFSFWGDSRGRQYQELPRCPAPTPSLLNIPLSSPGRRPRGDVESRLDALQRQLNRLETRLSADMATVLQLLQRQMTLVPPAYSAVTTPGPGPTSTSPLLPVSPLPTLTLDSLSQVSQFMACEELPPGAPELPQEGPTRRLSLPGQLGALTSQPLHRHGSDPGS
Acetylcholinesterase (Homo sapiens), sequence (P22303 whole entry, looked up): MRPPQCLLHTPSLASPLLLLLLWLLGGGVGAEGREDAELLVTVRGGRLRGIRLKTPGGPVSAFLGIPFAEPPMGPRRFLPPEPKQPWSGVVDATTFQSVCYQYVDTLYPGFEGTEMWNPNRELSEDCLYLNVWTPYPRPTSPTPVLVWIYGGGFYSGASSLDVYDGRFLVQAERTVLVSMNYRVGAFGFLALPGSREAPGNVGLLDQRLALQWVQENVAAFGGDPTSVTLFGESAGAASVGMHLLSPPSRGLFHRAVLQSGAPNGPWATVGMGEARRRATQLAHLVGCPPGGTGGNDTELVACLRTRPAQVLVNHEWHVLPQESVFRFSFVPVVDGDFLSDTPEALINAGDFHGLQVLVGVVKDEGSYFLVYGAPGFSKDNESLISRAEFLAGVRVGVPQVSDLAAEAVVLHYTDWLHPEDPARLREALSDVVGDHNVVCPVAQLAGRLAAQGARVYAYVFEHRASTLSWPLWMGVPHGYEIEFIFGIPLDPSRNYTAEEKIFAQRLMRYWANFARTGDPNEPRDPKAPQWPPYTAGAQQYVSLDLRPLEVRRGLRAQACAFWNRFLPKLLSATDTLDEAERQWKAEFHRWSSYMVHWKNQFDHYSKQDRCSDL
Cytochrome P450 2C9 (Homo sapiens), sequence (P11712 whole entry, looked up): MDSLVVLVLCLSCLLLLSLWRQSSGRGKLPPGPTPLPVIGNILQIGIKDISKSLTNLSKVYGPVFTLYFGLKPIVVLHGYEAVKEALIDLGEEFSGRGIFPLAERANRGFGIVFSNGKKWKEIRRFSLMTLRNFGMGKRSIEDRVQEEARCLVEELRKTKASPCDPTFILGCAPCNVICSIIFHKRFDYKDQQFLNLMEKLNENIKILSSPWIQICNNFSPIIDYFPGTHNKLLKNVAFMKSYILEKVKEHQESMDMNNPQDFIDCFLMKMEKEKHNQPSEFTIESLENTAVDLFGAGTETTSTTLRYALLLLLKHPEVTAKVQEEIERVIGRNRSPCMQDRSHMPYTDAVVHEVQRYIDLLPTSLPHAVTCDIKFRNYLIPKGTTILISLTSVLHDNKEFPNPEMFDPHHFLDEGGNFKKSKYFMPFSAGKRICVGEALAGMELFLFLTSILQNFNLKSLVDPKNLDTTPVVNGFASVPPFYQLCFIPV
Cytochrome P450 1A2 (Homo sapiens), sequence (P05177 whole entry, looked up): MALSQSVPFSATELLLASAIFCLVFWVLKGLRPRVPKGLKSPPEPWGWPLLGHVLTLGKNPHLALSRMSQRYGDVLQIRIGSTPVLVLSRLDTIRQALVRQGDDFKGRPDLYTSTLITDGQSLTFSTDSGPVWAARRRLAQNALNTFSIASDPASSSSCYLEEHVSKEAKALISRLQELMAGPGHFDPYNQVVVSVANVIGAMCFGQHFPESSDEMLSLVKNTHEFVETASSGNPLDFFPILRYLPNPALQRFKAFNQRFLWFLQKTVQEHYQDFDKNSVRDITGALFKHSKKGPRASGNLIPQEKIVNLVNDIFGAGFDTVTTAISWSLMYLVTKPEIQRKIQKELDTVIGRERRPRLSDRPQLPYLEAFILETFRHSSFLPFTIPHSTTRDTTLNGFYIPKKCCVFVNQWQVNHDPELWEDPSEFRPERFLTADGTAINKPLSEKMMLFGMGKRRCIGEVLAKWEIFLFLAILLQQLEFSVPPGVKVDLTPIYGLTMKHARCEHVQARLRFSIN

CC(=O)NNc1ccccc1
inactive: [1]

COP(=O)(OC)OC(Br)C(Cl)(Cl)Br (stereo not drawn)
inactive: [2] | [1]
79.8 µM (active) and inactive: [7]
active: [3] 40 µM and 39.9 µM | [4] 7.98 µM and 17.8 µM | [5] 25.2 µM and 22.4 µM | [6] 35.6 µM

O=C(O)CCCOc1ccc(Cl)cc1Cl
inactive: [1]

C[CH2][Hg][S]c1ccccc1C(=O)O
inactive: [1]

O=C(O)C(O)C(O)C(=O)O (stereo not drawn)
inactive: [8] | [2] | [1]

CC1(C)[C@H](C(=O)O[C@H](C#N)c2cccc(Oc3ccccc3)c2)[C@@H]1C=C(Br)Br
inactive: [3] | [6] | [1] | [7]

Cc1ccc(N)c(C)c1
inactive and 896 nM (active): [3]
inactive: [1]
active: [4] 39.5 µM and 7.12 µM | [5] 35.7 µM | [6] 11.1 µM and 2.83 µM | [7] 40 µM

Nc1cc(Cl)cc(C(=O)O)c1Cl
inactive: [8] | [2] | [1] | [7]
39.6 µM (active) and inactive: [3]

O=C(O)C(F)(F)C(F)(F)C(F)(F)C(F)(F)C(F)(F)F
inactive: [8] | [2] | [3] | [6] | [1]

C#C[C@]1(O)CC[C@H]2[C@@H]3CCC4=CC(=O)CCC4=C3C=C[C@@]21CC
inactive: [8] | [9] | [6] | [1]
active: [3] 5.49 µM | [4] 2.45 µM | [5] 0.776 µM

O=C(O)c1cc(Cl)ccc1Cl
active: [6] 39.7 µM
inactive: [8] | [9] | [1] | [7]

CCCCCCCCCCCCCCCl
not listed: [2] | [6]
inactive: all other assays above

CC(C)CCON=O
not listed: [3] | [9]
inactive: all other assays above

Nc1ccccc1C(=O)OCCc1ccccc1
active: [4] 5.66 µM and 8.94 µM | [5] 31.8 µM and 35.6 µM | [6] 7.13 µM and 7.1 µM
inactive: [8] | [2] | [1]

C[N+]1(CCC(C(N)=O)(c2ccccc2)c2ccccc2)CCCCC1
active: [3] 8.71 µM
not listed: [2]
inactive: all other assays above

O=C(O)C(Cl)(Cl)Br
not listed: [3] | [5] | [9]
inactive: all other assays above

O=C(N[C@H]1CN2CCC1CC2)c1ccc2c(c1)OCCO2
inactive: [8] | [5] | [6] | [1] | [7]

C[C@@H]1C[C@@H]([C@H](O)CC2CC(=O)NC(=O)C2)C(=O)[C@@H](C)C1
inactive: [1]

CN(C)N
active: [6] 35.6 µM
not listed: [4] | [9]
inactive: all other assays above

CC(O)CN1CCN(CC(=O)[O-])CCN(CC(=O)[O-])CCN(CC(=O)[O-])CC1.[Gd+3] (stereo not drawn)
not listed: [4] | [5] | [9]
inactive: all other assays above
